{"source": "PubChem BioAssay AID977611", "origin": "cited, not measured here", "assay": "PubChem AID 977611", "details": "PDB protein-ligand complexes, literature Kd", "note": "The whole screen tested about 3,900 compounds, of which about 3,900 (100%) were called active. The limit is not given here; nearly all actives have Kd up to about 4200 µM. The set was probably picked from earlier hits. The list shows a part of the results. Where a SMILES comes first, the peptide text is derived from it. Non-standard residues stand in square brackets, D forms with d. Square brackets hold non-standard residues; d marks the D form. Residues, ends and D or L forms follow the SMILES beside them. Peptide text beside a SMILES is read from it. [ ]: non-standard residue; d: D form. *: point of attachment. X1 = O=C(O)c1cc(NC(=S)*)ccc1-c1c2ccc(=O)cc-2oc2cc(O)ccc12; Phe(3,4-Cl2) = N[C@@H](Cc1ccc(Cl)c(Cl)c1)C(=O)O; Orn(CH(NH2)2) = NC(N)NCCC[C@H](N)C(=O)O; Cha = N[C@@H](CC1CCCCC1)C(=O)O; Ahx = NCCCCCC(=O)O", "data": [{"molecule": "NCc1cccc2c1OCCCO2", "values": [{"measurement": "Kd", "setting": "protein: CATIONIC TRYPSIN, PDB entry 4ab8", "result": "136000 nM (active)"}]}, {"molecule": "NC(=O)Nc1cn(-c2cccc3ccccc23)nc1C(N)=O", "values": [{"measurement": "Kd", "setting": "protein: Tyrosine-protein kinase ITK/TSK kinase domain, PDB entry 4m0y", "result": "350 nM (active)"}]}, {"molecule": "COc1ccc2cccc(-n3cc(NC(N)=O)c(C(N)=O)n3)c2c1", "values": [{"measurement": "Kd", "setting": "protein: Tyrosine-protein kinase ITK/TSK kinase domain, PDB entry 4m0z", "result": "6400 nM (active)"}]}, {"molecule": "CCOc1ccc2cccc(-n3cc(NC(N)=O)c(C(N)=O)n3)c2c1", "values": [{"measurement": "Kd", "setting": "protein: Tyrosine-protein kinase ITK/TSK kinase domain, PDB entry 4m12", "result": "900 nM (active)"}]}, {"molecule": "CCCOc1ccc2cccc(-n3cc(NC(N)=O)c(C(N)=O)n3)c2c1", "values": [{"measurement": "Kd", "setting": "protein: Tyrosine-protein kinase ITK/TSK kinase domain, PDB entry 4m13", "result": "200 nM (active)"}]}, {"molecule": "CC(C)Oc1ccc2cccc(-n3cc(NC(N)=O)c(C(N)=O)n3)c2c1", "values": [{"measurement": "Kd", "setting": "protein: Tyrosine-protein kinase ITK/TSK kinase domain, PDB entry 4m14", "result": "200 nM (active)"}]}, {"molecule": "CC(C)C[C@H](NC(=O)[C@H](C)N)C(=O)N[C@@H](CCCCN)C(=O)N[C@@H](CCCNC(N)N)C(=O)N[C@@H](CCCNC(N)N)C(=O)N[C@@H](CC(N)=O)C(=O)N[C@H](C(=O)O)C(C)C", "note": "(HELM PEPTIDE1{A.L.K.[NC(N)NCCC[C@H](N[*:1])C(=O)[*:2]].[NC(N)NCCC[C@H](N[*:1])C(=O)[*:2]].N.V}$$$$V2.0)", "values": [{"measurement": "Kd", "setting": "protein: Importin-?, PDB entry 1iq1", "result": "35 nM (active)"}]}, {"molecule": "H-AAKKLV-OH", "values": [{"measurement": "Kd", "setting": "protein: Coatomer subunit beta', PDB entry 4j73", "result": "27700 nM (active)"}]}, {"molecule": "CC(C)C[C@H](NC(=O)[C@H](CCCCN)NC(=O)[C@H](CCCNC(N)N)NC(=O)[C@H](C)N)C(=O)N[C@@H](CC(=O)O)C(=O)O", "note": "(H-A[Orn(CH(NH2)2)]KLD-OH)", "values": [{"measurement": "Kd", "setting": "protein: Coatomer subunit beta', PDB entry 4j84", "result": "20400 nM (active)"}]}, {"molecule": "S=CNc1ccc2oc(C3=NCCN3)cc2c1", "values": [{"measurement": "Kd", "setting": "protein: Chitinase A, PDB entry 3ary", "result": "1000 nM (active)"}, {"measurement": "Kd", "setting": "protein: Chitinase A, PDB entry 3arz", "result": "1000 nM (active)"}]}, {"molecule": "CN(C)CCOc1ccc(-c2nc(-c3ccc4c(c3)CC/C4=N/O)c(-c3ccncc3)[nH]2)cc1", "values": [{"measurement": "Kd", "setting": "protein: B-Raf kinase domain, PDB entry 2fb8", "result": "0.16 nM (active)"}]}, {"molecule": "O=C(c1ccc(O)cc1O)n1cc2ccccc2c1", "values": [{"measurement": "Kd", "setting": "PDB entry 4mp7", "result": "1830 nM (active)"}]}, {"molecule": "O=S(=O)(c1ccc(O)cc1O)n1cc2ccccc2c1", "values": [{"measurement": "Kd", "setting": "PDB entry 4mpc", "result": "711 nM (active)"}]}, {"molecule": "O=S(=O)(c1ccc(O)cc1O)n1cc2cc(O)cc(O)c2c1", "values": [{"measurement": "Kd", "setting": "PDB entry 4mpn", "result": "239 nM (active)"}]}, {"molecule": "CSCC[C@H](NC(=O)[C@H](CC(C)C)NC(=O)[C@H](Cc1ccccc1)NC(=O)[C@H](CC(=O)O)NC(=O)[C@H](Cc1ccc(O)cc1)NC(=O)[C@H](Cc1c[nH]c2ccccc12)NC(=O)[C@@H](NC(=O)[C@@H](NC(=O)[C@H](CCCNC(N)N)NC(=O)[C@@H](N)CO)C(C)C)[C@@H](C)O)C(=O)N[C@@H](CCC(=O)O)C(=O)N[C@@H](CC(=O)O)C(=O)O", "note": "(H-S[Orn(CH(NH2)2)]VTWYDFLMED-OH)", "values": [{"measurement": "Kd", "setting": "protein: Guanine nucleotide-binding protein G, PDB entry 1y3a", "result": "3900 nM (active)"}]}, {"molecule": "CC(C)C[C@H](NC(=O)[C@H](CCC(=O)O)NC(=O)[C@H](CO)NC(=O)[C@H](CC(=O)O)NC(=O)[C@H](CO)NC(=O)[C@H](CC(=O)O)NC(=O)[C@H](CCC(=O)O)NC(=O)[C@H](CCC(N)=O)NC(=O)[C@H](CO)NC(=O)CN)C(=O)N[C@@H](CCC(=O)O)C(=O)N[C@@H](CCC(N)=O)C(=O)N[C@@H](Cc1ccc(O)cc1)C(=O)N[C@@H](Cc1ccccc1)C(=O)N[C@H](C(=O)N[C@@H](C)C(=O)N[C@@H](CCCNC(N)N)C(=O)N[C@@H](Cc1c[nH]c2ccccc12)C(=O)O)[C@@H](C)O", "note": "(H-GSQEDSDSELEQYFTA[Orn(CH(NH2)2)]W-OH)", "values": [{"measurement": "Kd", "setting": "protein: DAXX N-Terminal Helical Bundle Domain (55-144), PDB entry 2kzu", "result": "60000 nM (active)"}]}, {"molecule": "CC(C)C[C@H](NC(=O)[C@H](C)NC(=O)[C@H](Cc1ccc(Cl)c(Cl)c1)NC(=O)[C@H](Cc1c[nH]c2ccccc12)NC(=O)[C@H](CCC(=O)O)NC(=O)[C@H](CCC(=O)O)NC(=O)[C@H](CC(C)C)NC(=O)[C@H](CC(=O)O)NC(=O)[C@H](CC(=O)O)NC(=O)[C@H](C)NC(=O)[C@@H](NC(=O)[C@H](Cc1ccccc1)NC(=O)[C@H](CC(=O)O)NC(=O)CCCCCNC(=S)Nc1ccc(-c2c3ccc(=O)cc-3oc3cc(O)ccc23)c(C(=O)O)c1)[C@@H](C)O)C(N)=O", "note": "({X1-Ahx}-DFTADDLEEW[Phe(3,4-Cl2)]AL-NH2)", "values": [{"measurement": "Kd", "setting": "protein: Replication protein A 70 kDa DNA-binding subunit, PDB entry 4nb3", "result": "22 nM (active)"}]}, {"molecule": "CCCCC/C=C\\C/C=C\\CCCCCCCCCC(=O)N[C@@H](CO[C@H]1O[C@H](CO)[C@H](O)[C@H](O)[C@H]1O)[C@H](O)[C@H](O)CCCCCCCCCCCCCC", "values": [{"measurement": "Kd", "setting": "protein: L363, PDB entry 3ubx", "result": "25.2 nM (active)"}]}, {"molecule": "CCCCCC[C@@H](O)[C@H](CCCCCC)C(=O)O", "values": [{"measurement": "Kd", "setting": "protein: Peptidoglycan recognition protein 1, PDB entry 3t2v", "result": "103 nM (active)"}]}, {"molecule": "CC[C@H](C)[C@H](NC(=O)[C@H](CC1CCCCC1)NC(=O)[C@H](Cc1ccc(O)cc1)NC(=O)[C@@H](N)CC(C)C)C(=O)N1CCC[C@H]1C(=O)N[C@@H](CCCNC(N)N)C(=O)N1CCC[C@H]1C(N)=O", "note": "(H-LY[Cha]IP[Orn(CH(NH2)2)]P-NH2)", "values": [{"measurement": "Kd", "setting": "protein: Chaperone protein DnaK, PDB entry 4hyb", "result": "350 nM (active)"}]}, {"molecule": "CC(C)C[C@H](N)C(=O)N[C@@H](Cc1ccc(O)cc1)C(=O)N[C@@H](CC1CCCCC1)C(=O)N[C@@H](CC1CCCCC1)C(=O)N1CCC[C@H]1C(=O)N[C@@H](CCCNC(N)N)C(=O)N1CCC[C@H]1C(=O)N[C@H](C(N)=O)[C@@H](C)O", "note": "(H-LY[Cha][Cha]P[Orn(CH(NH2)2)]PT-NH2)", "values": [{"measurement": "Kd", "setting": "protein: Chaperone protein DnaK, PDB entry 4hy9", "result": "80 nM (active)"}]}, {"molecule": "CC(C)C[C@H](NC(=O)[C@@H](N)CCCCN)C(=O)N[C@@H](Cc1ccc(O)cc1)C(=O)N[C@@H](CC1CCCCC1)C(=O)N[C@@H](CC(C)C)C(=O)N1CCC[C@H]1C(=O)N[C@@H](CCCNC(N)N)C(=O)N1CCC[C@H]1C(=O)N[C@H](C=O)[C@@H](C)O", "note": "(H-KLY[Cha]LP[Orn(CH(NH2)2)]PT-aldehyde)", "values": [{"measurement": "Kd", "setting": "protein: E. coli Chaperone protein dnaK, PDB entry 3dpo", "result": "5.5 nM (active)"}]}, {"molecule": "NC1NC(=O)c2c([nH]c(=S)n2CCO)N1", "note": "(stereo not given)", "values": [{"measurement": "Kd", "setting": "protein: 7,8-DIHYDRO-6-HYDROXYMETHYLPTERIN-PYROPHOSPHOKINASE, PDB entry 4ad6", "result": "16700 nM (active)"}]}, {"molecule": "H-INPTGCARSEPKI-OH", "values": [{"measurement": "Kd", "setting": "protein: WD repeat-containing protein 5, WDR5, PDB entry 4erq", "result": "75 nM (active)"}]}, {"molecule": "H-VNPTGCARSEPKMS-OH", "values": [{"measurement": "Kd", "setting": "protein: WD repeat-containing protein 5, WDR5, PDB entry 4ery", "result": "54 nM (active)"}]}, {"molecule": "C[C@H](NC(=O)[C@H](CC(=O)O)NC(=O)[C@H](CCCCN)NC(=O)[C@H](CO)NC(=O)[C@H](C)NC(=O)[C@@H](N)CO)C(=O)O", "note": "(H-SASKDA-OH)", "values": [{"measurement": "Kd", "setting": "protein: Histone-lysine N-methyltransferase SETD7 (Y335F mutant), PDB entry 4j7i", "result": "8800 nM (active)"}]}, {"molecule": "H-KEKSD-OH", "values": [{"measurement": "Kd", "setting": "protein: Coatomer subunit beta', PDB entry 4j77", "result": "3400 nM (active)"}]}, {"molecule": "NC(N)=N/C=C/C[C@H](N[C@H](CCC(=O)O)C(=O)O)C(=O)O", "values": [{"measurement": "Kd", "setting": "protein: Nopaline-binding periplasmic protein NocT WT, PDB entry 4pox", "result": "3700 nM (active)"}]}, {"molecule": "CC(C)(C)c1cccc(C2C=CC=NC2=O)c1", "note": "(stereo not given)", "values": [{"measurement": "Kd", "setting": "protein: RNA-directed RNA polymerase, PDB entry 4ih7", "result": "5800 nM (active)"}]}, {"molecule": "NC1NC(=O)c2[nH]cc(CN3C[C@H](CO)[C@@H](O)C3)c2N1", "note": "(stereo not given in full)", "values": [{"measurement": "Kd", "setting": "protein: Purine nucleoside phosphorylase (W16Y, W94Y, W178Y, H257W mutation), PDB entry 4ear", "result": "0.151 nM (active)"}]}, {"molecule": "CC1(C)CNC(=[N+]2CCN(c3ncnc4sc(CC(F)(F)F)cc34)CC2)S1", "values": [{"measurement": "Kd", "setting": "protein: Menin (A541T mutation), PDB entry 4gq4", "result": "22 nM (active)"}]}, {"molecule": "CC(C)[C@H](NC(=O)[C@H](CO[P+](O)(O)O)NC(=O)[C@H](CCCCN)NC(=O)[C@H](CCCNC(N)N)NC(=O)[C@H](CCCNC(N)N)NC(=O)[C@@H](N)CCCCN)C(=O)O", "values": [{"measurement": "Kd", "setting": "protein: 14-3-3 protein sigma, PDB entry 4fr3", "result": "70 nM (active)"}]}, {"molecule": "CC(C)[C@H](NC(=O)[C@H](CO[P+](O)(O)O)NC(=O)[C@H](CCCCN)NC(=O)[C@H](CCCNC(N)N)NC(=O)[C@H](CCCNC(N)N)NC(=O)[C@H](C)N)C(=O)O", "values": [{"measurement": "Kd", "setting": "protein: 14-3-3 protein sigma, PDB entry 3ux0", "result": "550 nM (active)"}]}, {"molecule": "C[C@H](NC(=O)[C@H](CCCCN)NC(=O)[C@H](CC(=O)O)NC(=O)[C@@H](N)CCCCN)C(=O)N[C@@H](CCCCN)C(=O)N[C@@H](CO[P+](O)(O)O)C(=O)N[C@@H](CS)C(=O)O", "values": [{"measurement": "Kd", "setting": "protein: 14-3-3 PROTEIN ZETA/DELTA, PDB entry 4bg6", "result": "69 nM (active)"}]}]}
